VDR inh: blocks the human vitamin D receptor; VDR-SRC2-3 peptide fluorescence polarization, 2 h; Potency, µM, usual class: inhibitors; 400,000 compounds, 0.93% hits
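Inhibition of the VDR/SRC2-3 peptide interaction is quantified by fluorescence polarization. Compounds (23 nl, pintool) incubate with the reagents for 2 hours at ambient room temperature.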
PLK1 PBD block: blocks phosphopeptide binding to human PLK1 polo-box domain; P53350; Plk1 PBD binding of FITC phosphopeptide, fluorescence polarization; Potency, µM, most hits filed as inhibitors; 360,000 compounds, 2.8% hits; AID 720504; also: series mostly up to about 57 µM; nearly all actives have a fitted effect of over 65% in size
TSHR antagonist: blocks TSH signaling through the human TSH receptor; activity change, negative = inhibition, % at 11.5 µM; P16473; 330,000 compounds, 0.2% hits; TSHR-expressing cells, TSH-stimulated cAMP HTRF, 2 h; stronger effect = lower value;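 active = activity change below a set negative limit, meaning inhibition stronger than a set level, cut at about -70% in these data; inconclusive = activity change between two set negative limits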
Target sequence (P16473 whole entry, looked up): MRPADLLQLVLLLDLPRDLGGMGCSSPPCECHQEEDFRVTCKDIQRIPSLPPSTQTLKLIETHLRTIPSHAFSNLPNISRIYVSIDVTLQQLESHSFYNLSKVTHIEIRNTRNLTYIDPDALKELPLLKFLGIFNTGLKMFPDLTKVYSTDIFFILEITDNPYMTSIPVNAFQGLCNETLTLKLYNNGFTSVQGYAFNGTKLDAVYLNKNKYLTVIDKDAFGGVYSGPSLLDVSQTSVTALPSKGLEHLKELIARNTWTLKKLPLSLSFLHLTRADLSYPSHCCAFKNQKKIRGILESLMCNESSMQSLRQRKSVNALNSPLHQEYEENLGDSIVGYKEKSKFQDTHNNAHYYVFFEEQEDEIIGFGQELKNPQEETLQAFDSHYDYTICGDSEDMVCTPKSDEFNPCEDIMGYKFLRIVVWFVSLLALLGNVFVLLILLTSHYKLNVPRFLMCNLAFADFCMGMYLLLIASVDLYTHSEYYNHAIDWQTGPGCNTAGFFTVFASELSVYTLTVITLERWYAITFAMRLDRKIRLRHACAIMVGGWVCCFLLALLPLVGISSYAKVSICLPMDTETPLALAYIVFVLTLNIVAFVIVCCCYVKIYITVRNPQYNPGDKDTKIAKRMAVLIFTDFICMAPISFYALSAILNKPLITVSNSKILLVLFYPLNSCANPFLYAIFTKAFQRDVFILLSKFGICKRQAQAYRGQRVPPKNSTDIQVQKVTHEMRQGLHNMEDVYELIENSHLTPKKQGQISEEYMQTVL
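TSHR-expressing cells were treated with compounds, then stimulated with TSH at EC80 (4nM final) for 2 hours at 37 deg C. Cellular cAMP was measured by HTRF competition between lysate cAMP and cAMP-d2 for a cryptate-labelled anti-cAMP antibody.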
Vif-A3G inh: blocks the Vif interaction with human APOBEC3G. Q9HC16. HeLa A3G-eYFP + Vif (tagged APOBEC3G with the HIV-1 protein that degrades it), YFP fluorescence, overnight. Potency, µM (top dose mostly 46.1 µM), hits mostly inhibitors. 410,000 compounds, 0.076% hits. AID 602310; also: nearly all actives have a fitted effect of over 60% in size
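HeLa cells stably expressing Vif and C-terminally eYFP-tagged A3G, seeded overnight at 37 deg C, then exposed to compound by pintool overnight at 37 deg C. Rise in yellow fluorescence (Ex 488/Em 500-530, Acumen) marks blocked Vif-driven A3G degradation.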
Vif-APOBEC3F blk: Vif-A3F binding inhibition; 390,000 compounds, 0.2% hits; HeLa A3F-eYFP + Vif (tagged APOBEC3F with the HIV-1 protein that degrades it), YFP fluorescence increase; Potency, µM (series often up to 46.1 µM); also: nearly all actives have a fitted effect of over 65% in size
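HeLa cells stably expressing A3F-eYFP plus Vif, plated and incubated overnight at 37 deg C, then exposed to compounds overnight at 37 deg C. Blocked degradation read as raised yellow fluorescence (Ex 488/Em 500-530).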
Each line names hits and unclear results; the compound was inactive in the other large screens. The list is not random: actives were taken first. Their share in the collection is about 3.1%. Unless noted, calls follow the shape of the dose curve; as a rule, active = well fitted curve in the direction sought with a large enough effect; inconclusive = small, poorly fitted or top-dose-only effect, or another doubt; inactive = no such curve, though single readings can be large; an effect the other way counts as inactive or inconclusive.

COC(=O)C1=C(C)NC(C)=C(C(=O)OCCCN2CCC(c3ccccc3)(c3ccccc3)CC2)C1c1cccc([N+](=O)[O-])c1 (configuration not stated)	none (no result: PLK1 PBD block, TSHR antagonist, Vif-A3G inh, Vif-APOBEC3F blk)
O=C(Nc1ccccc1OC(F)F)c1cccc(S(=O)(=O)N2CCCC2)c1	VDR inh inconclusive, PLK1 PBD block 16.8µM
O=C(Nc1cc(S(=O)(=O)N2CCOCC2)ccc1O)c1ccc2c(c1)S(=O)(=O)c1ccccc1C2=O	VDR inh inconclusive, PLK1 PBD block 11µM
O=C(Cn1cnc2ccccc21)Nc1cccc([N+](=O)[O-])c1	none
Cc1ccc(C(=O)O)cc1NC(=O)CCc1ccccc1	PLK1 PBD block 17µM
O=C(Cn1nc(Cl)nc1Cl)c1ccc2c(c1)OCCO2	PLK1 PBD block 12µM
O=S(=O)(c1cccc2nsnc12)N1CCN(c2ccccc2F)CC1	PLK1 PBD block 24µM
CC(C)N1CCc2c(sc(NC(=O)c3ccc(S(=O)(=O)N(C)C4CCCCC4)cc3)c2C(N)=O)C1	Vif-A3G inh inconclusive, Vif-APOBEC3F blk inconclusive (no result: PLK1 PBD block, TSHR antagonist)
COc1ccc(NC(=O)c2ccc(C)o2)c([N+](=O)[O-])c1	none
COC(=O)[C@H](Cc1ccccc1)NC(=O)O[C@H]1C(=O)c2cc(OC)ccc2O[C@@H]1c1ccc(OC)c(Br)c1	none (no result: PLK1 PBD block, TSHR antagonist, Vif-A3G inh, Vif-APOBEC3F blk)
COc1ccccc1C(c1nnnn1CCc1ccccc1)N1CCN(c2ccccc2)CC1 (configuration not stated)	none
O=[N+]([O-])c1cccc(-c2nc3ccc([N+](=O)[O-])cc3[nH]2)c1	VDR inh 32µM, PLK1 PBD block 9.5µM
COCCNc1nnc(SCC(=O)NNC(=O)c2ccccc2)s1	PLK1 PBD block 27µM
O=c1c2ccccc2sn1-c1ccccc1	VDR inh 4µM, PLK1 PBD block 1.1µM
O=C(Cc1cccs1)Nc1nnc(Cc2ccccc2)s1	PLK1 PBD block 27µM
COc1cc(/C=C2/C(=O)NN(c3ccc(Cl)cc3)C2=O)ccc1OC(=O)c1ccco1	VDR inh inconclusive, PLK1 PBD block 2.7µM
O=C(CCC1CCCN(C(=O)CC2=CCCCC2)C1)N1CCN(c2ccccn2)CC1 (configuration not stated)	VDR inh 79µM, PLK1 PBD block 8.4µM
COC(=O)c1ccc(N2NC(=O)/C(=C/c3cc(OC)c(O)c(OC)c3)C2=O)cc1	VDR inh inconclusive
CC(C)OCCCNC(=O)CCCN1C(=O)CCn2nc(-c3cccn3C)cc21	none (no result: PLK1 PBD block, TSHR antagonist)
CN1C(=O)/C(=C\c2ccccc2OCc2ccccc2)SC1=S	Vif-APOBEC3F blk inconclusive
CC(=O)c1ccc(NC(=O)Cn2cnc(S(=O)(=O)N3CCOCC3)c2)cc1	none
COc1ccc(C(=S)N2CCN(C)CC2)cc1	PLK1 PBD block 26.7µM
Cc1noc(C(=O)Nc2ccccc2C(F)(F)F)c1Cl	PLK1 PBD block 29.9µM
Cc1ccccc1NC(=O)C1CCCN(S(=O)(=O)c2cnc[nH]2)C1 (configuration not stated)	none
CCOc1cc(/C=N/O)ccc1OCc1ccc(F)cc1	VDR inh 50µM, PLK1 PBD block 24µM
CCCCn1c(=S)[nH]c2cc(S(=O)(=O)N3CCOCC3)ccc21	none (no result: TSHR antagonist)
CC(C)(C)Cc1nnc(NC(=O)c2ccc([N+](=O)[O-])cc2)s1	none
Oc1ccc(N=Nc2ccccc2)o1	VDR inh 89µM, PLK1 PBD block inconclusive
Nc1c(N(CCC2=CCCCC2)C(=O)c2ccc([N+](=O)[O-])o2)c(=O)[nH]c(=O)n1Cc1ccccc1	Vif-APOBEC3F blk 22µM (no result: TSHR antagonist)
COC(=O)CCCCCN1C(=O)/C(=C\c2ccncc2)SC1=S	VDR inh 79µM
Nc1cc(=O)[nH]c(SCC(=O)N2CCN(S(=O)(=O)c3ccc4ccccc4c3)CC2)n1	none
Cn1c(-c2sccc2OCc2ccc(Cl)cc2Cl)n[nH]c1=S	PLK1 PBD block 27µM
O=C(CN1CCN(C(=O)c2ccccc2)CC1)Nc1ccc(Cl)cc1F	TSHR antagonist -79
c1ccc2c(c1)CCCN2Cc1nnnn1CC1CCCO1 (configuration not stated)	none
CC1=NN(c2ccc([N+](=O)[O-])cc2)C(=O)/C1=C\N(C)C	VDR inh inconclusive
CCc1cccc2cc3c(N)c(C(=O)Nc4ccc(S(=O)(=O)N5CCCC5)cc4)sc3nc12	Vif-A3G inh 3.5µM, Vif-APOBEC3F blk inconclusive
CC1CCc2c(sc(NC(=O)CSc3ncn[nH]3)c2C#N)C1 (configuration not stated)	none
CCOC(=O)c1ccc(NC(=S)N2CCSC2c2c(F)cc(F)cc2F)cc1 (configuration not stated)	none
COc1ccc(C2C3C=CCCC3(C)C(=O)N2Cc2ccccc2)cc1Cl (configuration not stated)	none (no result: PLK1 PBD block, TSHR antagonist, Vif-APOBEC3F blk)
C#CCOc1c(Cl)cc(/C=C2/C(=O)ON=C2C)cc1OC	VDR inh inconclusive, PLK1 PBD block 4.7µM
N=c1oc2c3c4c(cc2cc1C(=O)Nc1ccccc1)CCCN4CCC3	PLK1 PBD block 3.36µM
COCCn1c(=O)c(-c2cccs2)nc2cnc(N(C)C)nc21	none (no result: PLK1 PBD block, TSHR antagonist, Vif-A3G inh, Vif-APOBEC3F blk)
Cn1cnc([N+](=O)[O-])c1S(=O)(=O)Oc1ccc(Cl)cc1	VDR inh 25µM, PLK1 PBD block inconclusive (no result: TSHR antagonist)
CCCCC/C=C\C\C=C/C=C/C=C/[C@@H](SC[C@H](NC(=O)CC[C@H](N)C(=O)O)C(=O)NCC(=O)O)[C@@H](O)CCCC(=O)O	none (no result: PLK1 PBD block, TSHR antagonist, Vif-A3G inh, Vif-APOBEC3F blk)
CCOC(=O)C1=C(C)NC(=NC)SC1c1ccccc1 (configuration not stated)	PLK1 PBD block 21µM
CCOC(=O)C1(CC2CCCCO2)CCN(C(=O)Nc2ccc(SC)cc2)CC1 (configuration not stated)	none
CCN1C(=NCc2cc(OC)c(OC)c(OC)c2)N[C@@H](c2ccccc2)C(C(=O)OC)=C1C	VDR inh inconclusive, PLK1 PBD block 24µM
Cc1cccc(C)c1NC(=S)NC(=O)c1ccc(Br)o1	VDR inh inconclusive, PLK1 PBD block 6µM
COc1ccc(-c2nn(-c3ccccc3)cc2/C=C2/SC(=S)N(CCC(=O)O)C2=O)c(C)c1	VDR inh inconclusive, PLK1 PBD block 12µM
C=CS(=O)(=O)c1sc(Cl)c(N2CCOCC2)c1[N+](=O)[O-]	VDR inh inconclusive, PLK1 PBD block 0.53µM, TSHR antagonist inconclusive
S=c1[nH]nc(COc2ccccc2)n1/N=C/c1cccs1	none
C/C=C(\C)[C@H](O)C[Si](C)(C)c1ccccc1	none (no result: PLK1 PBD block, TSHR antagonist, Vif-A3G inh, Vif-APOBEC3F blk)
CCN1CCN(C(=O)Cn2ncc3c4ccccc4n(Cc4c(C)cc(C)cc4C)c3c2=O)CC1	none (no result: PLK1 PBD block, TSHR antagonist)
CCOc1ccccc1CN1CCNC(=O)C1CC(=O)NC1CCCCCC1 (configuration not stated)	VDR inh inconclusive, PLK1 PBD block 21µM
CCCCN(C)C(=O)Cc1c(OC)ccc2cc(Br)ccc12	VDR inh 22µM, PLK1 PBD block 24µM
O=C1CCC2S/C(=C/Nc3ccc(C(F)(F)F)cc3)C(=O)N12 (configuration not stated)	PLK1 PBD block 9.5µM, Vif-APOBEC3F blk inconclusive

Compound activity: PubChem, National Center for Advancing Translational Sciences (NCATS)
